# Data published in the supplement of paper PMC9694430.
# What was measured:
# Experiment in all cases: thermal shift delta Tm vs DMSO control; higher = stronger stabilization (binding)
# Conditions in all cases: 12.5 µM; protein concentration 2 µM
# LOC_OS01G57100-cb003 = test system: LOC_OS01G57100-cb003
# Method in brief: (§1)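 The melting temperature shift given here is a triplicate mean, measured against protein that received only DMSO. Melting temperatures came from Boltzmann fits of differential scanning fluorimetry data on E. coli-expressed, purified rice kinase domain constructs. Each 19.5 μl well contained 2 μM kinase, 100 mM potassium phosphate pH 7.5, 150 mM NaCl, 10% glycerol, 5 × SYPRO Orange and compound in DMSO. Plates were scanned from 25°C to 95°C at 0.05°C/s.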
# LOC_OS01G60330-cb001 = test system: LOC_OS01G60330-cb001
# Method in brief: as §1
# LOC_OS01G60700-cb002 = test system: LOC_OS01G60700-cb002
# Method in brief: as §1
# LOC_OS01G63280-cb003 = test system: LOC_OS01G63280-cb003
# Method in brief: as §1
# LOC_OS01G67340-cb003 = test system: LOC_OS01G67340-cb003
# Method in brief: as §1
# LOC_OS01G70970-cb002 = test system: LOC_OS01G70970-cb002
# Method in brief: as §1
# LOC_OS02G07810-cb001 = test system: LOC_OS02G07810-cb001
# Method in brief: as §1
# LOC_OS02G08530-cb003 = test system: LOC_OS02G08530-cb003
# Method in brief: as §1
# LOC_OS02G14120-cb001 = test system: LOC_OS02G14120-cb001
# Method in brief: as §1
# LOC_OS02G17970-cb001 = test system: LOC_OS02G17970-cb001
# Method in brief: as §1
# LOC_OS02G45750-cb003 = test system: LOC_OS02G45750-cb003
# Method in brief: as §1
# LOC_OS02G54510-cb004 = test system: LOC_OS02G54510-cb004
# Method in brief: as §1
# LOC_OS03G04050-cb001 = test system: LOC_OS03G04050-cb001
# Method in brief: as §1
# LOC_OS03G12390-cb001 = test system: LOC_OS03G12390-cb001
# Method in brief: as §1
# LOC_OS03G27990-cb004 = test system: LOC_OS03G27990-cb004
# Method in brief: as §1
# LOC_OS03G50450-cb001 = test system: LOC_OS03G50450-cb001
# Method in brief: as §1
# LOC_OS03G50810-cb003 = test system: LOC_OS03G50810-cb003
# Method in brief: as §1
# LOC_OS04G35114-cb001 = test system: LOC_OS04G35114-cb001
# Method in brief: as §1
# LOC_OS04G38480-cb003 = test system: T1, LOC_OS04G38480-cb003
# T1 sequence (whole entry): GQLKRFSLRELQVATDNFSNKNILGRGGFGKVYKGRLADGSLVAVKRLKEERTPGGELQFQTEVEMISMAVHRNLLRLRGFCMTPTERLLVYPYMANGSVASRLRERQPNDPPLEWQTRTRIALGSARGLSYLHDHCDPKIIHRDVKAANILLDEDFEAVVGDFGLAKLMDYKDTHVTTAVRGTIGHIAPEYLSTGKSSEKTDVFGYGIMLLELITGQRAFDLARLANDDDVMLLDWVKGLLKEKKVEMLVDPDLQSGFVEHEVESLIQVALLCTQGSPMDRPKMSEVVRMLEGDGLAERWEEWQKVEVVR
# Method in brief: as §1
# LOC_OS04G41100-cb001 = test system: T2, LOC_OS04G41100-cb001
# T2 sequence (whole entry): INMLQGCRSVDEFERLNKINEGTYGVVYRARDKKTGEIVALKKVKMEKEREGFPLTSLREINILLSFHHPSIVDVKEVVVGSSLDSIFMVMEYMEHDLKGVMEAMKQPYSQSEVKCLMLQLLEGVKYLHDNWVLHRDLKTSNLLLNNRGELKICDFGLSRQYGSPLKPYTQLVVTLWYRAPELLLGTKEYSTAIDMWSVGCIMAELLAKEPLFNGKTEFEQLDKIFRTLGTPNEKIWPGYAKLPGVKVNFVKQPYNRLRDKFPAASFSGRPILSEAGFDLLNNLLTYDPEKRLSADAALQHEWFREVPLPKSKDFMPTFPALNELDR
# Method in brief: as §1
Structure (SMILES),thermal shift delta Tm (LOC_OS01G57100-cb003) [°C],thermal shift delta Tm (LOC_OS01G60330-cb001) [°C],thermal shift delta Tm (LOC_OS01G60700-cb002) [°C],thermal shift delta Tm (LOC_OS01G63280-cb003) [°C],thermal shift delta Tm (LOC_OS01G67340-cb003) [°C],thermal shift delta Tm (LOC_OS01G70970-cb002) [°C],thermal shift delta Tm (LOC_OS02G07810-cb001) [°C],thermal shift delta Tm (LOC_OS02G08530-cb003) [°C],thermal shift delta Tm (LOC_OS02G14120-cb001) [°C],thermal shift delta Tm (LOC_OS02G17970-cb001) [°C],thermal shift delta Tm (LOC_OS02G45750-cb003) [°C],thermal shift delta Tm (LOC_OS02G54510-cb004) [°C],thermal shift delta Tm (LOC_OS03G04050-cb001) [°C],thermal shift delta Tm (LOC_OS03G12390-cb001) [°C],thermal shift delta Tm (LOC_OS03G27990-cb004) [°C],thermal shift delta Tm (LOC_OS03G50450-cb001) [°C],thermal shift delta Tm (LOC_OS03G50810-cb003) [°C],thermal shift delta Tm (LOC_OS04G35114-cb001) [°C],thermal shift delta Tm (LOC_OS04G38480-cb003) [°C],thermal shift delta Tm (LOC_OS04G41100-cb001) [°C]
CCc1nc(-c2cccc(C)c2)c(-c2ccnc(NC(=O)c3ccccc3)c2)s1,0.93,1.03,1.53,0.61,0.22,0.22,0.98,0.24,0.43,0.22,0.74,-0.41,0.27,0.6,0.28,0.06,0.03,1.27,0.74,0.61
CC(=O)c1c(C)c2cnc(Nc3ccc(N4CCNCC4)cn3)nc2n(C2CCCC2)c1=O,-0.7,1.73,0.15,-0.12,1.56,0.58,-0.42,1.29,4.13,0.68,6.05,0.3,0.22,5.44,2.08,0.53,2.97,3.19,1.9,1.04
COc1cc2ncnc(Nc3cccc(Cl)c3)c2cc1OC [AG-1478 (Tyrphostin AG-1478)],1.76,1.26,1.02,0.95,0.94,0.55,1.34,1.69,6.87,1.37,4.64,0.2,0.25,2.86,0.56,0.38,2.25,6.57,2.27,0.04
CC(C)(C#N)c1ccc(N2C(=O)OCc3cnc4ccc(-c5cnc6ccccc6c5)cc4c32)cc1,1.9,0.57,1.49,0.63,0.63,0.56,0.18,0.94,1.27,0.63,0.62,0.01,0.55,0.2,0.32,0.21,0.32,1.01,0.8,0.2
Cc1ccc(NC(=O)c2ccc(CN3CCN(C)CC3)cc2)cc1Nc1nccc(-c2cccnc2)n1 [Imatinib (STI571)],1.6,0.71,0.95,0.65,0.52,0.38,0.18,1.39,1.22,0.21,1.17,0.22,0.47,-0.05,0.26,0.4,0.42,0.92,0.88,0.5
CC(C)N(CCC(=O)c1ccc2ccccc2c1)Cc1ccccc1,1.6,-0.95,1.89,-2.65,-0.6,-5.39,0.33,-1.55,-2,5.17,-0.52,-0.55,0.06,-6.73,-1,0.58,-1.55,-1.2,0.27,2.52
"CC[C@H](CO)Nc1nc(NCc2ccccc2)c2ncn(C(C)C)c2n1 [Roscovitine (Seliciclib,CYC202)]",0.43,0.99,0.89,0.16,-0.54,0.28,0.93,0.8,0.04,0.31,0.1,0.11,0.22,0.14,-0.05,0.28,0.02,0.57,0.99,0.53
N#CC(=C(/N)Sc1ccccc1N)/C(C#N)=C(\N)Sc1ccccc1N,-0.44,2.17,0.48,2.36,0.77,0.62,1.33,1.04,0.63,0.85,0.68,-0.59,0.78,1.33,0.63,0.62,0.78,-0.47,-1.15,0.28
CC(C)S(=O)(=O)c1ccc2nccc(Nc3ccc4scnc4c3)c2c1,1.27,0.31,0.69,0.17,0.82,0.33,-0.59,1.18,1.58,1.42,1.88,0.89,0.51,0.9,0.22,0.37,0.61,2.38,2.44,0.32
CN1CCN(Cc2ccc(NC(=O)Nc3ccc(Oc4ccnc(N)n4)cc3)cc2C(F)(F)F)CC1,-0.21,0.73,1.34,8.29,0.95,2.3,0.57,2.59,6.74,1,5.22,7.6,0.12,1.46,0.06,-0.31,3.62,0.16,2.07,6.72
"C[C@H](Nc1ncnc2nc[nH]c12)c1cc2cccc(Cl)c2c(=O)n1-c1ccccc1 [Duvelisib (IPI-145, INK1197)]",-0.45,0.3,1.43,0.2,0.06,0.33,0.73,0.77,0.47,0.68,-1.36,2.02,-0.19,-0.34,-0.31,0.38,0.72,-1.37,0.01,0.58
Cc1cc(CS(=O)(=O)c2ccccc2)cc(OCc2ccc(CN3CCC[C@@H]3CO)cc2)c1,0.61,0.03,1.22,-0.1,-0.36,0.62,0.61,0.53,-0.41,0.96,-0.41,0.16,0.65,-0.25,0.41,0.6,0.23,0.57,0.83,0.44
